According to the supplement of paper PMC10941209:
Values without a mark were called inactive.

What follows are compounds tested on Toxoplasma gondii RH 2F1 tachyzoites (intracellular in HFF) (assay: parasite survival relative to DMSO control; higher = less antiparasitic activity, active = 20 or less). Details: 1 µM; 72 h.
In short: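 Intracellular Toxoplasma gondii RH-2F1 tachyzoites, which express β-galactosidase, were grown in HFF cells (5 × 10^3 cells/well, 96-well plates) infected with 5 × 10^3 parasites in D2 medium for 3 h, then treated with compound at 1 μM for 72 h at 37°C in 5% CO2. Cells were lysed for 15 min, then CPRG was added and absorbance read at 570 nm after 30 min. Survival is the signal as a percentage of DMSO-treated infected controls, from 2 or more biological replicates.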

Point of comparison: `CC(C)Nc1ncnc2c1cnn2-c1ccc(Cl)cc1`, parasite survival 58.2%. Against it:
- Cc1c(CN(C)C(=O)/C=C/c2cnc3c(c2)C(C)(C)C(=O)N3)oc2ccccc12 — lower, 54.1%
- CC(C)(C)c1ccc(Oc2ccc(N)cc2)cc1 — higher, 81.4%
- Cc1c(F)cccc1NC(=O)Nc1ccc(Cl)c(S(=O)(=O)[C@H]2CCCNC2)c1O — higher, 73.2%
- C[N+]1(C)CCCC(OC(=O)C(O)(c2ccccc2)c2ccccc2)C1 (stereo unspecified) — higher, 61.6%
- Cc1cc(CCOc2c(C)cc(-c3nnn(C)n3)cc2C)on1 — higher, 65.1%
- Cc1ccc(NC(=O)c2ccc(CN3CCN(C)CC3)cc2)cc1Nc1nccc(-c2cccnc2)n1 — higher, 61%
- O=C(O)COc1cccc2c1CC[C@](O)(COC(=O)N(c1ccccc1)c1ccccc1)C2 — higher, 76.3%
- Cc1nc2ccc(Cl)cc2c(-c2ccccc2)c1CC(=O)O — higher, 79.3%
- CCc1cc(CCCOc2c(C)cc(-c3noc(C(F)(F)F)n3)cc2C)on1 — lower, 55.4%
- CC(C)(C)c1cccc(-c2nc3cc(C(=N)N)ccc3[nH]2)c1O — lower, 50.5%
- NS(=O)(=O)c1ccc(NC(=O)NC(c2ccccc2)c2ccccc2)cc1 — lower, 32%
- CCCCCCC1c2ccc(O)cc2Oc2cc(O)ccc21 — lower, 25.2%
- O=C(NC(=O)N1CCCc2ccccc21)c1cccc(Cl)c1 — lower, 28.3%

`Cc1nc2ccc(Oc3ccccc3)cc2c2c1CCN2CCc1ccccc1` was tested, and the parasite survival was 8.56% (active).
In the case of `Cc1[nH]c2ccccc2c1CCNCc1ccc(/C=C/C(=O)NO)cc1`, the parasite survival was 4.12% (active).
